Source: PubChem BioAssay (National Center for Advancing Translational Sciences (NCATS))
GALK inh: galactokinase (human) inhibition; Purified GALK, Kinase-Glo residual ATP luminescence; Potency, µM (doses to about 57.5 µM), for inactives: at the top dose activity change, negative = inhibition, hits mostly inhibitors; 270,000 compounds, 0.007% hits; note: potency is the fitted concentration of half-maximal effect; % is set by controls: 0 for no effect and ±100 for the full control effect
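Compounds were pin-transferred into ATP buffer (35 uM final), then GALK plus galactose (5 nM, 100 uM final) was added. After 1 h at room temperature, Kinase-Glo Plus was added and luminescence read after 10 min.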
D1 agonist: activates the human D1 dopamine receptor. P21728. HEK293 T-REx D1 cells, calcium flux, agonist mode. activation, % at 2 µM. 360,000 compounds, 1% hits. AID 504660; in the data active = activation above about 30%; note: 0% is about no effect
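Inducible HEK293 T-REx D1 cells, force-coupled to calcium signalling, were plated at 4000 cells/well with tetracycline and held overnight at 30 C. After no-wash calcium dye loading, compound-evoked calcium rise over 180 s flagged agonists.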
D1 antagonist: blocks dopamine activation of the human D1 receptor; P21728; HEK293 TREx D1 cells, calcium flux, dopamine EC80; active compounds read low; activity change, negative = inhibition, % at 10 µM; 360,000 compounds, 3.2% hits; in the data active = activity change below about -30%; note: % is set by controls: 0 for no effect and ±100 for the full control effect
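Tetracycline-induced HEK293 T-REx cells with force-coupled D1 receptor were loaded with a no-wash calcium dye. Compound was added after a 10 s baseline and read kinetically for 180 s; EC80 dopamine was then added and calcium flux followed another 180 s.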
D1 PAM: potentiators of human D1 dopamine receptor | 360,000 compounds, 0.036% hits | HEK293 TREx D1 cells, calcium flux, dopamine EC20 potentiation | potentiation, % at 10 µM | P21728; in the data active = potentiation above about 30%; note: 0% is about no effect
USP2a inh: USP2a (human) protease inhibition | O75604 | USP2 core, Ub-CHOP2 coupled fluorogenic reporter, 485/531 | Potency, µM (titrated, usually from 38.3 µM), for inactives: top-dose activity change, negative = inhibition, actives largely listed as inhibitors | 330,000 compounds, 0.01% hits | AID 463254;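 note: potency is the fitted concentration of half-maximal effect; plate controls were DMSO wells for no effect and full inhibition by NEM control for full effect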
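Deubiquitinase activity read as fluorescence (485/531 nm) after Ub-CHOP2 cleavage activates the enterokinase reporter on its substrate; USP2 core 10nM, Ub-CHOP2 and substrate 25nM each, 30min compound preincubation then 60min RT; data normalized to NEM, curves fitted.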
Eya2 phos inh: blocks the phosphatase activity of human Eya2; recombinant Eya2, OMFP fluorescence dephosphorylation (OMFP is methylfluorescein phosphate); O00167; AID 488837; Potency, µM (top dose mostly 76.9 µM), without a hit: at the top dose activity, negative = inhibition, most hits filed as inhibitors; 330,000 compounds, 0.006% hits; note: potency is the fitted concentration of half-maximal effect; % is set by controls: 0 for no effect and ±100 for the full control effect
Target sequence (O00167 whole entry, looked up): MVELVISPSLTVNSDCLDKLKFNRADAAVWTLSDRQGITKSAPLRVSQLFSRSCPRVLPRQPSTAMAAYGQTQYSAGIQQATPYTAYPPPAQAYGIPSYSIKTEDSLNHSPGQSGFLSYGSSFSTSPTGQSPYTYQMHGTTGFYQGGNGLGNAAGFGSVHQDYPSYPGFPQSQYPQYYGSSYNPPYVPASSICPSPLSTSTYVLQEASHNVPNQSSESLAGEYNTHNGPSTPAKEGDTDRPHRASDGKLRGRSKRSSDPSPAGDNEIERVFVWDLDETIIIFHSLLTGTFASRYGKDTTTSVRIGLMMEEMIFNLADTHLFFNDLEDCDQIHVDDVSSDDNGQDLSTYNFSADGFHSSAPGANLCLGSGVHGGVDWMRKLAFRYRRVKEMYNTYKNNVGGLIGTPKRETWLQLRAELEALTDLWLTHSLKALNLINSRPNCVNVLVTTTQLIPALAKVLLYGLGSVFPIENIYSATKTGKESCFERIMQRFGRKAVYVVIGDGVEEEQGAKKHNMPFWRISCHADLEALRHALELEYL
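Eya2 (0.2 uM) preincubated 10 min at ambient with compound, then OMFP substrate added at 50 uM; 10 min reaction in 50 mM HEPES pH 7.5, 50 mM NaCl, 5 uM MgCl2, 0.05% BSA, 1 mM DTT. Fluorescence read at Ex 485/Em 525 nm.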
* marks the source's active call; other numbers are inactive results; ? = inconclusive; · = no result shown. Compounds with a hit are over-represented: about 3.9% of the library has one in this group of screens. Unless noted, calls come from the whole dose curve; as a rule, active = well fitted inhibition curve with a large enough effect; inconclusive = small, poorly fitted or top-dose-only effect, or effect the other way; inactive = flat fitted curve, though single readings scatter.

SMILES	GALK inh	D1 agonist	D1 antagonist	D1 PAM	USP2a inh	Eya2 phos inh
NC(=O)CS(=O)(=O)c1nc2ccccc2n1CC(=O)N1CCCCC1	0%	2	-13	-8	3%	14%
CCOc1ccccc1NC(=O)CSc1nc2c(oc3ccccc32)c(=O)n1C(C)C	·	2	14	-5	·	·
CCOc1ccc(-n2c(SCc3ccc(C(=O)OC)o3)nc3c([nH]c4ccccc43)c2=O)cc1	·	0	5	-2	·	·
CCCCC(=O)N1CCN(c2nc(-c3ccc(F)cc3)cs2)CC1	·	2	-31*	-4	-1%	-4%
Cc1cc(C)c(NC(=O)CSc2nc3ccccc3c3nc(CCn4cncc4C)nn23)c(C)c1	·	0	-23	-1	·	·
Cc1cccc(-c2nnc(SCC#N)n2C)c1	4%	1	-1	9	2%	3%
Cc1c(C(=O)Nc2ccncc2)sc2nc(-c3ccccc3)cn12	0%	17	-34*	-8	2%	-1%
CCc1ccc(-c2cn3c(n2)SCC3)cc1	12%	1	-86*	0	1%	0%
CCOc1ccccc1NC(=O)C(=O)NCCc1sc(-c2cccc(F)c2)nc1C	·	2	16	9	·	·
Cc1ccccc1OCC(=O)N(CC(C)C)c1c(N)n(CC(C)C)c(=O)[nH]c1=O	-1%	3	-7	-4	9%	?
O=C(Nc1ccc(N2CCOCC2)cc1)C1(c2ccc(Cl)cc2)CCC1	0%	43*	-3	-4	4%	0%
COc1cc(CNc2ncc(-c3ccc(Br)cc3)n2C)cc(OC)c1O	1%	2	-42*	-9	0%	-8%
COc1ccc(-c2nnc(SCc3ccccc3)n2N)cc1	-1%	63*	-29	-5	3%	9%
COc1ccc(NC(=O)C2CC(c3c(F)cccc3Cl)=NO2)cc1 (configuration not stated)	-2%	5	-15	-3	0%	-1%
Cc1ccc(C)c(CSc2nc3ccncc3n2CC(=O)Nc2ccc(N(C)C)cc2)c1	·	-1	-9	-3	·	·
COc1ccc(N2C(=O)C3CCCN3C2=O)cc1 (configuration not stated)	2%	-1	-34*	-2	1%	22%
Cc1cc(=O)oc(C)c1C(=O)OC(C(=O)c1ccccc1)c1ccccc1 (configuration not stated)	1%	1	-42*	-4	0%	9%
CN1CCN(/N=C/c2nc(-c3ccc(Cl)cc3)n3ccccc23)CC1	-1%	12	-61*	-7	1%	-3%
CCOC(=O)C1CCN(S(=O)(=O)c2cc(-c3onc(C)c3C)ccc2C)CC1	·	2	-36*	-4	·	·
COc1cc(NC(=O)Cn2cnc3sc(C)c(S(=O)(=O)N4CCC(C)CC4)c3c2=O)cc(OC)c1OC	·	-1	4	2	·	·
N#Cc1nc(Nc2cccc(C(F)(F)F)c2)nc(NC2CCCC2)n1	·	7	-11	-3	·	·
CCc1cc(Br)ccc1N1C(=O)C2CC=CCC2C1=O (configuration not stated)	1%	8	-41*	-9	-3%	-6%
O=C(N/N=C/c1cccnc1)c1cc(-c2ccccc2Cl)nc2ccccc12	-7%	-1	-40*	-1	0%	15%
Cc1cc(=O)[nH]c2c(C)c(N)ccc12	-4%	3	7	3	0%	-15%
N#CCCCSc1nnnn1-c1cccc(Cl)c1	1%	0	-37*	3	-1%	13%
SMILES	GALK inh	D1 agonist	D1 antagonist	D1 PAM	USP2a inh	Eya2 phos inh
Cc1cc(Br)cc2c1N(Cc1ccccc1OC(C)C)C(=O)C2=O	·	1	-51*	-1	·	·
O=C1CCc2cc(NS(=O)(=O)c3ccc(F)cc3)cc3c2N1CCC3	·	3	-38*	-4	-1%	14%
CC(=O)c1ccc(OCC(O)CN2CCN(c3ccccn3)CC2)cc1 (configuration not stated)	2%	2	-60*	-6	-4%	-14%
COc1ccc(NS(=O)(=O)c2ccc(O)c(C(=O)OCC(=O)NC(C)C3CC4CCC3C4)c2)cc1 (configuration not stated)	1%	11	14	6	0%	-21%
CCOc1ccc(CNC(=O)C2CCCN(S(=O)(=O)N(C)c3ccc(F)cc3)C2)cc1OC (configuration not stated)	·	34*	-27	-6	·	·
Cc1ccc(/C=C(\C#N)c2nc(-c3cc4c(ccc5ccccc54)oc3=O)cs2)cc1	·	3	15	1	·	·
CC1=Nc2ccccc2/C1=C/c1sc(=S)n(-c2cccc(C(=O)O)c2)c1O	-2%	49*	-5	3	12%	?
CN(C)c1ccc(/C=C/c2nc3ccccc3c(=O)n2-c2ccc(C(=O)O)cc2)cc1	-3%	102*	2	-5	?	?
CCOC(=O)C(NC(=O)CCl)(Nc1sc(C)c(CC)c1C#N)C(F)(F)F (configuration not stated)	2%	2	6	0	-1%	4%
CC1=C(C(=O)Nc2ccc(C)cc2C)C(c2sccc2C)n2ncnc2N1 (configuration not stated)	·	5	-4	0	·	·
CCOc1ccc(NC(=O)c2c(Nc3ccc(OC)cc3OC)sc(C(=O)c3ccc(Cl)cc3)c2N)cc1	·	49*	-25	-1	·	·
Cc1ccc(N(CC(O)Cn2c3ccccc3c3ccccc32)S(C)(=O)=O)cc1 (configuration not stated)	0%	-1	6	2	-2%	-19%
COc1cccc(C(=O)N(C)CC2CCN(CCc3cccc(C(F)(F)F)c3)CC2)c1	4%	-3	-32*	5	2%	2%
N#C/C(=C/c1ccc(N2CCOCC2)o1)C(=O)Nc1ccccc1	-1%	215*	-14	0	?	?
CCN(CC)CCCNC(=S)N1CCN(c2nc3ccccc3n2CC)CC1	0%	1	-35*	-11	-1%	-7%
CN(C)S(=O)(=O)c1cc(NC(=O)CN2CCN(c3ccccc3F)CC2)ccc1Cl	-2%	4	-32*	-12	1%	3%
